This is an account of results in ChEMBL document CHEMBL4513135, “CO-ADD screening of IQOG CSIS (Spain) compounds”.

One assay concerns Staphylococcus aureus. Particulars: Concentration 32 ug.mL-1; ASSAY_TEST Inhibition of Bacterial Growth; detection method Absorption (OD600); MEDIA CAMHB; plate type 384well; NBS; CORNING #3640; time 18 hr.
In another assay the test system is Escherichia coli. The following applies: Concentration 32 ug.mL-1; ASSAY_TEST Inhibition of Bacterial Growth; detection method Absorption (OD600); MEDIA CAMHB; plate type 384well; NBS; CORNING #3640; time 18 hr.

Potency and affinity values are given separately.

Take `N#Cc1c(-c2ccccc2)c2ccc3ccccc3c2oc1=O`: the Inhibition (usually the drop in the measured response relative to a control, in per cent) in the assay with Staphylococcus aureus was 33.43%; in the assay with Escherichia coli, -8.95%.

With `c1ccc(CNc2ncnc3c2cnn3-c2ccccc2)cc1`, the results for the Inhibition with Staphylococcus aureus and in the assay on Escherichia coli were 7.54% and 6.64%, respectively.

In the case of `COc1ccc(-c2cc(-c3cc4c(OC)ccc(OC)c4nc3Cl)cc(=O)[nH]2)cc1`, the Inhibition is recorded as 22.4% with Staphylococcus aureus and -10.79% in the assay on Escherichia coli.

Regarding `CC1=N/C(=C(\C)c2ccccc2)C(=O)O1`, the Inhibition is -1.19% in the assay with Staphylococcus aureus and 0.61% in the assay on Escherichia coli.

Take `CCOC(=O)c1cn(C)c2ccccc12`: the Inhibition turned out to be 5.67% in the assay on Staphylococcus aureus and 4.13% with Escherichia coli.

On to `N#CC1=C(Cl)Oc2ccc3ccccc3c2C1c1ccccc1` (centres undefined), for which the Inhibition stood at 24.96% with Staphylococcus aureus and 12.43% in the assay with Escherichia coli.

Take `CCOC(=O)/C(C#N)=C\c1ccc([N+](=O)[O-])cc1`: the Inhibition in the assay with Staphylococcus aureus was determined as 32.65%; with Escherichia coli, 19.98%.

In the case of `C#CCNc1nc(Cl)c(C#N)c(-c2ccccc2)c1C#N`, the Inhibition was determined as 4.06% in the assay on Staphylococcus aureus and 10.8% with Escherichia coli.

As to `N#CC1=C(N)Oc2c(ccc3ccccc23)C1c1ccccc1` (centres undefined), the Inhibition in the assay with Staphylococcus aureus was 23.38%; with Escherichia coli, -4.89%.

Consider `COc1ccc(C=C2N=C(SC)N(C)C2=O)cc1`, for which the Inhibition with Staphylococcus aureus is -4.46%; with Escherichia coli, 0.92%.

In the case of `CC(=O)Oc1ccc(C=C2N=C(c3ccccc3)OC2=O)cc1`, the Inhibition in the assay with Staphylococcus aureus was 10.97%; in the assay with Escherichia coli it was 17.49%.

Consider `Cc1ccc(C(O)SNNc2ncnc3c2c(C)nn3-c2ccccc2)cc1` (centres undefined), for which the Inhibition came to 5.38% with Staphylococcus aureus and 11.97% in the assay with Escherichia coli.

Turning to `C#CCN(C)c1cc(C)nc(C)n1`, the Inhibition with Staphylococcus aureus is listed as 21.48%; in the assay on Escherichia coli it was -8.55%.

For `N#Cc1c(N)nc(Cl)c(C#N)c1-c1ccccc1`, the Inhibition in the assay on Staphylococcus aureus was determined as 17.3%; in the assay with Escherichia coli it was 12.56%.

Regarding `CN(C)c1nc2nc3c(c(N)c2c(-c2ccccc2)c1C#N)CCCC3`, the Inhibition was 5.71% in the assay with Staphylococcus aureus and -1.51% in the assay on Escherichia coli.

As to `NC1(C(=O)O)CC1c1ccc2c(c1)OCO2` (centres undefined), the Inhibition is recorded as -7.05% in the assay on Staphylococcus aureus and -7.79% in the assay on Escherichia coli.

With `CCOC(=O)c1c(C)nc(NC2CCN(Cc3ccccc3)CC2)c(C#N)c1-c1ccccc1`, the Inhibition in the assay with Staphylococcus aureus is 43.62%; in the assay with Escherichia coli, -5.95%.

In the case of `Nc1nc(N)c(C=O)c(-c2ccccc2)c1C=O`, the values for the Inhibition in the assay on Staphylococcus aureus and in the assay with Escherichia coli were 3.38% and 16.24%, respectively.

Regarding `O=C(O)/C(=C\c1ccccc1)NC(=O)c1ccccc1`, the Inhibition turned out to be 14.68% in the assay with Staphylococcus aureus and 10.16% in the assay on Escherichia coli.

Regarding `CC(C)CC(C)NNC(=O)c1cc2ccccc2[nH]1` (centres undefined), the values for the Inhibition with Staphylococcus aureus and in the assay on Escherichia coli were -8.06% and -7.16%, respectively.

As to `CCOC(=O)c1c(C)nc2nc3c(c(N)c2c1-c1ccc(Cl)cc1)CCCCC3`, the Inhibition with Staphylococcus aureus is recorded as 2.05%; with Escherichia coli, -16.85%.

Turning to `O=C(N[C@H]1CC[C@@H](Br)[C@@H](Br)C1)C(F)(F)F`, the Inhibition is 24.31% in the assay on Staphylococcus aureus and -25.88% in the assay on Escherichia coli.

With `CC1(C)OC(=O)C(=Cc2ccc([N+](=O)[O-])cc2)C(=O)O1`, the results for the Inhibition in the assay with Staphylococcus aureus and in the assay on Escherichia coli were 28.78% and 10.5%, respectively.

Turning to `CCOc1nc2nc3c(c(N)c2cc1C#N)CCCC3`, the Inhibition was -2.29% in the assay on Staphylococcus aureus and -2.83% in the assay with Escherichia coli.

Consider `CC#CCN(Cc1ccccc1)c1nc(N)c(C#N)c(-c2ccccc2)c1C#N`, for which the values for the Inhibition with Staphylococcus aureus and with Escherichia coli were 17.54% and -2.98%, respectively.

As to `COc1cccc(C2c3c(ccc4ccccc34)OC(=NBr)C2(Br)C#N)c1` (centres undefined), the Inhibition in the assay with Staphylococcus aureus is 39.2%; in the assay with Escherichia coli, -16.78%.

`NOC(=O)C1CCN(Cc2ccccc2)CC1`: the Inhibition with Staphylococcus aureus is 21.2%; in the assay on Escherichia coli, 1.52%.

For `N#Cc1c(Cl)nc(NC2CCN(Cc3ccccc3)CC2)c(C#N)c1-c1ccccc1`, the Inhibition in the assay on Staphylococcus aureus is recorded as -0.92%; in the assay on Escherichia coli it was -18.84%.

For the compound `COc1ccccc1[C@H]1c2c(ccc3ccccc23)O/C(=N\Br)[C@@]1(Br)C#N`, the Inhibition stood at 33.19% in the assay on Staphylococcus aureus and 14.2% with Escherichia coli.

Regarding `Cl.OCCCC1CCNCC1`, the Inhibition is recorded as 22.6% in the assay with Staphylococcus aureus and 13.14% in the assay on Escherichia coli.

In the case of `C#CCN(C)Cc1cc2cc(OCCC3CCN(Cc4ccccc4)CC3)ccc2n1C.Cl`, the Inhibition is listed as 28.43% in the assay on Staphylococcus aureus and -29.82% in the assay on Escherichia coli.

Take `O=C1OC(c2ccc([N+](=O)[O-])cc2)=NC1=Cc1ccccc1`: the Inhibition in the assay on Staphylococcus aureus amounted to 12.67%; with Escherichia coli, 13.11%.

For `Nc1c2c(nc3nc4ccccc4nc13)CCCC2`, the Inhibition was 36.81% in the assay with Staphylococcus aureus and -11.07% in the assay with Escherichia coli.

With `C#CCN(C)Cc1cc2cc(OCCCCC3CCN(Cc4ccccc4)CC3)ccc2n1C.Cl`, the Inhibition is 41% in the assay with Staphylococcus aureus and -14.71% with Escherichia coli.

In the case of `C=C1CN(C)c2c(C#N)cc(C#N)c(=S)n21`, the values for the Inhibition in the assay on Staphylococcus aureus and with Escherichia coli were 18.51% and -1.72%, respectively.

As to `COc1cc(Br)c(C=O)cc1OC`, the Inhibition amounted to 28.77% with Staphylococcus aureus and 5% in the assay with Escherichia coli.

For `CNC(=O)NC1(C(=O)O)CC1c1ccccc1` (centres undefined), the Inhibition in the assay with Staphylococcus aureus amounted to 10.75%; in the assay on Escherichia coli, 8.23%.

As to `C#CCN(C)Cc1cc2cc(OCCCC3CCN(Cc4ccc(OC)c5ncccc45)CC3)ccc2n1C`, the Inhibition in the assay on Staphylococcus aureus is on record as 8.98%; in the assay on Escherichia coli, -14.67%.

For `Cn1ccnc1C1c2ccc3ccccc3c2Oc2nc3c(c(N)c21)CCCCC3` (centres undefined), the results for the Inhibition in the assay on Staphylococcus aureus and with Escherichia coli were 17.85% and -12.42%, respectively.

On to `COc1nc(N)c(C#N)c(-c2ccccc2)c1C#N`, for which the Inhibition in the assay with Staphylococcus aureus is on record as 26.81%; in the assay with Escherichia coli, -3.07%.

As for `N#Cc1cc(C#N)c(N2CCCCC2)nc1Cl`, the Inhibition in the assay on Staphylococcus aureus came to 15.2%; in the assay on Escherichia coli, 9.21%.

`CC(=O)NC(=Cc1ccccc1)C(=O)O`: the values for the Inhibition in the assay with Staphylococcus aureus and in the assay on Escherichia coli were 13.69% and 10.22%, respectively.
